Assay results published in ChEMBL document CHEMBL5308504, “Tm Shift (DSF) assay results for EUbOPEN Chemogenomics Library” (2023).

Legend:
[1] = biological target: Bromodomain-containing protein 4 (Homo sapiens) (UniProt O60885); details: Compound concentration 20.0 uM, Protein concentration 2.0 uM, Result type QC Liability
[2] = biological target: T1, Transcription intermediary factor 1-alpha (Homo sapiens) (UniProt O15164); details: Compound concentration 20.0 uM, Protein concentration 2.0 uM, Result type QC Liability
T1 sequence (whole entry): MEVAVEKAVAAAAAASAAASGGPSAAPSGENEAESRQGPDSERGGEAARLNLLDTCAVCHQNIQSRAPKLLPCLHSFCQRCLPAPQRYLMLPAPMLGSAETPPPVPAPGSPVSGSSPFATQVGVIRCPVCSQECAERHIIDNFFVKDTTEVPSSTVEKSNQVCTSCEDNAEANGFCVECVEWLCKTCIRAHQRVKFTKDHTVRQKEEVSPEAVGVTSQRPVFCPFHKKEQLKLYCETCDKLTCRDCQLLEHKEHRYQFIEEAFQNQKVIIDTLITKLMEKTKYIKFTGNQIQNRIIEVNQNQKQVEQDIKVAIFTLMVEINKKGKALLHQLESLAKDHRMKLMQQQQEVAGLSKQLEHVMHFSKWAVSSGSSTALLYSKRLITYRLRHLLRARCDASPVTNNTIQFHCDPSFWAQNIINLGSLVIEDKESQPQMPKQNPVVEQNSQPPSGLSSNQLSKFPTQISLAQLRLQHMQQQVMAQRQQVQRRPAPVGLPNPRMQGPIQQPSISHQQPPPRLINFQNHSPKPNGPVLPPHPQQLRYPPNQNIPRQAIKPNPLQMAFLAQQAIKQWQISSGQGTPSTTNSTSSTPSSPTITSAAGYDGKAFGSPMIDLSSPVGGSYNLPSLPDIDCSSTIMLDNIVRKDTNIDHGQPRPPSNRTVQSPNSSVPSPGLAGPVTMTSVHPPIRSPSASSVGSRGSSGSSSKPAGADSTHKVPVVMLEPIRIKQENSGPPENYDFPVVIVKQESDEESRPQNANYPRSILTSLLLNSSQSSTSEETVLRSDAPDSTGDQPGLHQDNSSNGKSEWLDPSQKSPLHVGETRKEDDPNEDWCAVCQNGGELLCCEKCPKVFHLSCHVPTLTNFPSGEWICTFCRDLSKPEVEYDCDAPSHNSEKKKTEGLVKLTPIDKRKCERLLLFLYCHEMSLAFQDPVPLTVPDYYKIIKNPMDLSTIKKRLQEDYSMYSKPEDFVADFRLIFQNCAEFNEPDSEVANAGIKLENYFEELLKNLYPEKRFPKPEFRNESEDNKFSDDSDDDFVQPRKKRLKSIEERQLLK

Row | Structure (SMILES) | ΔTm [1] [°C] | ΔTm [2] [°C]
1 | Cc1[nH]nc(C(F)(F)F)c1Cc1sc2c(c1C(=O)N1C[C@](C)(O)CO1)c(=O)n(C)c(=O)n2C(C)C | -1.28 | -0.8
2 | Clc1cccc(Nc2nccc(NCCCN3CCOCC3)n2)c1 | -3.15 | -3.59
3 | Fc1ccc(-c2nc(-c3c(F)cccc3F)[nH]c2-c2ccncc2)cc1 | 0.95 | -2.15
4 | C=CC(=O)Nc1cccc(C)c1Nc1ncc2cc(-c3c(Cl)c(OC)cc(OC)c3Cl)ccc2n1 | 0.13 | 0
5 | N[C@@H]1CCCC[C@H]1Oc1ccc2ncc(-c3cc4ccccc4o3)n2n1 | -0.47 | -0.16
6 | C#Cc1cnc2[nH]cc(-c3cccc4c3CCN4C(=O)[C@@H]3CCCN3C#N)c2c1 | -0.57 | -0.61
7 | CC(=O)c1c(C)c2cnc(Nc3ccn(C)n3)nc2n(C2CCCC2)c1=O | -0.76 | -2.16
8 | N[C@@H]1CCCN(c2c(/C=C3\SC(=O)NC3=O)cccc2-c2ccccc2)C1 | -2.91 | -2.28
9 | CC(C)(C)c1cc(NC(=O)c2csc(Nc3ccccn3)n2)no1 | 1.16 | 1.12
10 | CN1CCCN(C(=O)c2cccc(-c3ccc(/C=C4/C(=O)Nc5ccc(Cl)cc54)o3)c2)CC1 | -4.14 | -5.43
11 | CNC(=O)COc1cc2cc(Nc3nc(N4C[C@H](C)C[C@H](C)C4)ncc3Cl)ccc2n(C)c1=O | -0.33 | 0.23
12 | O=C1Nc2ccc(I)cc2/C1=C/c1cc(Br)c(O)c(Br)c1 | -0.9 | -2.17
13 | CC(C)N1CCN(Cc2cnc(-c3cc(-c4cccc5[nH]ccc45)cc4[nH]ncc34)o2)CC1 | 0 | -2.06
14 | Cc1nc2ccc(Oc3ccc(F)cc3)cc2c(=O)n1C[C@H]1CCCN(C(C)C)C1 | 0.67 | 0.18
